TDP1 cell noCPT: qHTS for Inhibitors of human tyrosyl-DNA phosphodiesterase 1 (TDP1): qHTS in cells in absence of CPT | DT40 Tdp1-/- hTDP1 cells, no CPT, ATP luminescence, 48 h | actives 15% (n = 420,000) | Potency, µM (titrated, usually from 46.2 µM), for inactives: at the top dose activity change, negative = growth inhibition, actives largely listed as inhibitors; also: nearly all actives have a fitted effect of over 55% in size
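Chicken DT40 Tdp1-/- cells complemented with human TDP1, screened without camptothecin (DMSO vehicle only), 400 cells/well. Compounds pin-transferred, cells incubated at 37 °C for at least 48 hr. Growth read as ATP-dependent luminescence (CellTiter-Glo, 30 min at RT).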
TDP1 block: inhibitors of human tyrosyl-DNA phosphodiesterase TDP1; actives 0.28% (n = 350,000); recombinant TDP1, AlphaScreen DNA substrate cleavage; Q9NUW8; Potency, µM (titrated, usually from 130 µM), inactives show at the highest dose activity change, negative = inhibition, most hits filed as inhibitors; also: nearly all actives have a fitted effect of over 40% in size
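Enzyme-compound mixtures sat 15 min at room temperature, followed by a 5 min reaction with 15 nM final substrate and 10 min with AlphaScreen beads. Recombinant human Tdp1 was used at 1 nM final.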
DT40 TDP1 CPT: growth inhibition of DT40 Tdp1-/-;hTDP1 cells with camptothecin (screen for TDP1 inhibitors); actives 12% (n = 420,000); Potency, µM (doses to about 46.2 µM), inactives show top-dose activity change, negative = growth inhibition, hits mostly inhibitors; AID 686979; chicken DT40 Tdp1-/-;hTDP1 cells + 20 nM CPT, ATP luminescence, 48 h; also: nearly all actives have a fitted effect of over 55% in size
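Chicken DT40 Tdp1-/- cells stably complemented with human TDP1 were seeded at 400 cells/well in medium containing 20 nM camptothecin, exposed to pin-transferred compounds, and grown at 37 °C for at least 48 hr. Viability was read as ATP luminescence.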
RORg inh: ROR gamma (mouse) transcription inhibition; P51450; Drosophila S2 Gal4-RORgamma UAS-luciferase reporter, 20 h; Potency, µM (top dose mostly 53.6 µM), without a hit: top-dose activity change, negative = inhibition, usual class: inhibitors; actives 5.4% (n = 310,000); AID 2551; also: nearly all actives have a fitted effect of over 60% in size
Target sequence (P51450 whole entry, looked up, the tested form may be a part): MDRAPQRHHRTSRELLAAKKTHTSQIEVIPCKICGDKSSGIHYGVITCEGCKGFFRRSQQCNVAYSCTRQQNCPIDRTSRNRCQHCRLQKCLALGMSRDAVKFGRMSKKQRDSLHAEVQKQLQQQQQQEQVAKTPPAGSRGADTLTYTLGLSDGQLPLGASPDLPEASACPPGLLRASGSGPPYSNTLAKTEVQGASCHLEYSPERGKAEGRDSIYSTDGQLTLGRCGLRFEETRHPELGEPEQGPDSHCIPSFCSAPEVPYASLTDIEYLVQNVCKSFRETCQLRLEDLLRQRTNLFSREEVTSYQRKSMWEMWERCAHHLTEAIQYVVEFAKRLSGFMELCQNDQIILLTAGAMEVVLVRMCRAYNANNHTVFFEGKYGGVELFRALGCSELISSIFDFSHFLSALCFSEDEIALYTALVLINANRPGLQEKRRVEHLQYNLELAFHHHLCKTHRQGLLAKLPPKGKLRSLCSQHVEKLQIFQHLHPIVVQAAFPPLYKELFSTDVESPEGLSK
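A Gal4/UAS one-hybrid system in insect cells: metallothionein-promoter Gal4–ROR gamma fusion plus Photinus luciferase reporter. Copper sulfate 700 uM final, 20 hr ambient incubation, luminescent detection after 10 min with reagent.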
Gal4-VP16 FLuc: inhibits Gal4-VP16 luciferase reporter, ROR gamma counter-screen. actives 3.5% (n = 310,000). Potency, µM (top dose mostly 53.6 µM), without a hit: top-dose activity, negative = inhibition, most hits filed as inhibitors. AID 2546. Drosophila S2 Gal4-VP16 UAS-luciferase, luminescence, 20 h;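 also: Gal4-VP16 expression switched on by copper sulfate through the metallothionein promoter; nearly all actives have a fitted effect of over 50% in size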
The depositor's hits bear a star; u = inconclusive; x = no result shown; [ ] = remark or other dose. Rows were chosen to be rich in hits. Some 19% of all compounds tested hit in one or more screens of this group. Calls follow the shape of the dose curve; as a rule, active = well fitted curve in the direction sought with a large enough effect; inconclusive = small, poorly fitted or top-dose-only effect, or another doubt; inactive = no such curve, though single readings can be large; an effect the other way counts as inactive or inconclusive. % is scaled to controls: 0 for no effect and ±100 for the full control effect; potency is read from the fitted curve at half-maximal effect.

SMILES	TDP1 cell noCPT	TDP1 block	DT40 TDP1 CPT	RORg inh	Gal4-VP16 FLuc
CCOCCn1cnc2sc(C(=O)NCC(=O)OCC)c(C)c2c1=O	u	1.1%	-0.9%	-4.3%	-4.2%
Cn1c(=O)c2sccc2n2c(CCC(=O)NCc3ccc(Cl)cc3)nnc12	u	0.9%	u	x	x
c1ccc(Nc2nc(-c3ccccn3)cs2)cc1	7.31µM*	5.1%	13µM*	3.55µM*	10µM*
Cc1sc2ncnc(N3CCC(C(=O)Oc4cccc(Cl)c4Cl)CC3)c2c1C	-26.1%	-7.0%	-16.1%	-2.0%	-4.7%
COc1ccc(OC)c(NC(=O)Cn2c(=O)n(-c3cccc(C)c3)c(=O)c3c2c2cc(C)ccc2n3C)c1	u	-11.8%	u	x	x
O=C(COC(=O)COc1ccc(Cl)cc1)Nc1cccnc1Cl	-4.5%	x	-1.7%	x	x
COC(=O)c1cc(S(=O)(=O)N2CCN(c3cccc(C)c3)C(C)C2)cn1C (stereo not given)	u	0.0%	u	x	x
COc1ccc(/C=C2\Oc3ccccc3C2=O)cc1	18.4µM*	-0.1%	u	x	x
COc1ccc(S(=O)(=O)NC2CC(C)(C)NC(C)(C)C2)cc1	-1.5%	2.4%	-18.0%	-2.0%	-6.7%
Fc1ccc(-c2noc3ncnc(NCCc4ccc(Cl)cc4)c23)cc1	10.3µM*	4.2%	14.6µM*	x	x
COc1ccc(-c2[nH]n(-c3ccc([N+](=O)[O-])cc3)c(=O)c2C=NCCN2CCNCC2)cc1	x	-2.8%	x	14.1µM*	u
COc1cccc(NS(=O)(=O)c2ccc3[nH]cc(C(=O)NCCC(C)C)c(=O)c3c2)c1	14.6µM*	-5.7%	10.3µM*	27.0%	u
CCOCCOC(=O)c1[nH]c2c(c1C)C(=O)CC(c1cccs1)C2 (stereo not given)	0.82µM*	4.6%	1.03µM*	23.8%	-3.0%
COc1nccnc1NS(=O)(=O)c1ccc(NC(=S)NC(=O)c2ccccc2)cc1	u	-5.7%	-12.3%	21.3%	-7.8%
CC(SC#N)C(=O)C12CC3CC(CC(C3)C1)C2 (stereo not given)	4.61µM*	2.6%	7.31µM*	2.4%	-27.3%
C=CC[C@H](CC(=O)NCCO)C(=O)N[C@H](COC(=O)[C@@H](CC=C)CC(=O)OC(C)(C)C)Cc1ccccc1	u	0.5%	-18.0%	x	x
CN(CCc1ccccc1)C(=O)c1ccc(NC(=O)Cc2ccc(NC(=O)C3CCN(C(=O)C4CCC4)CC3)cc2)cc1	10.3µM*	x	u	x	x
O=C(Nc1ccc2c(c1)OCO2)c1cc(C2CCCCN2S(=O)(=O)c2ccccc2)on1 (stereo not given)	u	x	16.4µM*	x	x
Cc1ccc(NC(=S)N(CCN2CCCCC2)Cc2ccco2)cc1	16.4µM*	1.9%	u	u	-21.2%
O=c1c2c(nc3nc(SCc4ccccc4)[nH]n13)CCC2	-17.0%	6.1%	-21.7%	17.0%	-2.2%
COc1ccc(C(=O)Nc2c3c(nn2-c2cccc(Cl)c2)CS(=O)C3)cc1 (stereo not given)	-23.2%	3.6%	-17.2%	13.1%	6.5%
Cn1ccs/c1=N\C(=O)Nc1cccc(Cl)c1	23.8%	x	-1.8%	-0.2%	-7.9%
CCOC(=O)CN(c1cccc(C(C)=O)c1)S(C)(=O)=O	-2.7%	4.7%	5.6%	-13.4%	-5.6%
COc1cc(C(=O)NCCc2c[nH]c3ccccc23)ccc1OCc1c(C)noc1C	18.4µM*	7.7%	u	41.3%	0.5%
Cn1c(CCNC(=O)c2cccs2)n[nH]c1=S	-5.2%	2.6%	0.8%	5.8%	5.4%
SMILES	TDP1 cell noCPT	TDP1 block	DT40 TDP1 CPT	RORg inh	Gal4-VP16 FLuc
CCN1C(=N)N(c2ccccc2)C(=O)C(CC)(CC)C1=O	-4.3%	x	1.4%	x	x
CC(=O)c1ccc(OCC(C)Oc2ccc(C#N)cc2)cc1 (stereo not given)	23.1µM*	0.0%	u	u	u
Cc1ccc(C)n1-c1nnc(N2CCCC(C(=O)NCc3cccc(Cl)c3)C2)s1 (stereo not given)	11.6µM*	5.1%	20.6µM*	x	x
CC(C)(C)c1ccc(S(=O)(=O)NC(=O)C2(C)CCN2C(=O)Cc2cccc3ccccc23)cc1 (stereo not given)	3.7%	x	5.3%	x	x
CC(=O)NC1=NN(C(C)=O)C(C)(c2cccc([N+](=O)[O-])c2)S1 (stereo not given)	u	-3.6%	-3.9%	-5.1%	-11.1%
COc1cc(CCC(=O)N2CCN(c3cccc(C)c3C)CC2)cc(OC)c1OC	10.3µM*	x	11.6µM*	31.7%	2.2%
CCOC(=O)c1cc2c(=O)n3cccc(C)c3nc2n(Cc2ccco2)c1=NC(=O)c1ccccc1	u	-1.9%	29.1µM*	-3.7%	2.3%
CCCC(=Nc1ccccc1OC)C1=C(O)CC(c2ccccc2)CC1=O (stereo not given)	u	0.0%	u	-26.7%	-4.5%
CCN1CCCC1CN(Cc1cc2cc(C)ccc2[nH]c1=O)C(=O)Nc1ccccc1OC (stereo not given)	20.6µM*	0.0%	u	u	-15.9%
CC(C)Cn1c(=O)c2ccccc2n2c(CCC(=O)N3CCN(c4ccccc4F)CC3)nnc12	23.1µM*	0.0%	23.1µM*	x	x
Cc1ccccc1Oc1ccc(NC(=O)C2CC=CCC2C(=O)O)cc1 (stereo not given)	6.51µM*	6.3%	14.6µM*	0.7%	4.0%
CSc1ccc(CN(C)C(=O)C(c2ccccc2)c2ccccc2)cc1	-13.7%	x	-25.5%	17.8%	5.8%
CC1=C(C(=O)N(C(C)C)C(C)C)CC(CC(=O)NCC2CCCCC2)C(=O)N1Cc1ccc(F)cc1 (stereo not given)	18.4µM*	x	16.4µM*	x	x
CC(C)Cn1c(N)c(S(=O)(=O)c2cccs2)c2nc3ccccc3nc21	u	-4.8%	16.4µM*	-14.2%	-17.1%
CCN(CC)S(=O)(=O)c1ccc(N2CC(C(=O)NCc3ccco3)CC2=O)cc1 (stereo not given)	-23.5%	x	-9.2%	x	x
CCC(C)(C)n1nnnc1C(c1ccncc1)N1CCC(Cc2ccccc2)CC1 (stereo not given)	u	4.2%	u	18.9%	-7.4%
N#C/C(=C\c1ccc(OCCN2CCOCC2)cc1)C(=O)Nc1ccccc1	-15.6%	2.9%[56.1 µM]	-12.6%	38.4%	-0.1%
Cc1noc2ncnc(N3CCN(c4ccc(F)cc4)CC3)c12	18.4µM*	-1.3%	u	-20.2%	4.3%
O=[N+]([O-])c1ccccc1S(=O)(=O)Nc1ccc(-c2ccc(N3CCCC3)nn2)cc1	-13.1%	x	-7.2%	x	x
Cc1cc(Br)cc(/C=N/NC(=O)c2ccc3c(c2)OCO3)c1O	23.1µM*	x	18.4µM*	2.51µM*	3.55µM*
COc1ccc(CCNC(=O)CCn2c(SCC(=O)N3CCCC3)nc3ccccc3c2=O)cc1OC	u	x	u	4.6%	0.2%
O=C(CSc1nc(-c2ccc(F)cc2)cc(C(F)(F)F)n1)NCc1cccs1	-4.5%	5.4%	2.3%	-20.1%	u

Assay outcomes: PubChem, National Center for Advancing Translational Sciences (NCATS)
